Compound activity deposited in PubChem by National Center for Advancing Translational Sciences (NCATS).
Rows were chosen to be rich in hits. Some 4.7% of all compounds tested hit in one or more screens of this group.
TRHR agonist = activates the human TRH receptor; P34981; TRHR cells, calcium flux fluo-8, FDSS agonist mode; activation, % at 2 µM; hit rate 0.18% among 360,000; AID 493084; further: 0% is about no effect
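Steps: seed TRHR cells overnight; add fluo-8 no-wash Ca dye, RT 30 min–1.5 h; record 10 s baseline; pin-transfer compounds; monitor fluorescence 1 cycle/s for the agonist window. Calcium increases flag candidate agonists.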
D1 antagonist = antagonists of human D1 dopamine receptor; P21728; HEK293 TREx D1 cells, calcium flux, dopamine EC80; hits give low values; activity change, negative = inhibition, % at 10 µM; hit rate 3.2% among 360,000; in the data active means activity change below about -30%; further: on the % scale 0 is the no-effect control and ±100 the full control effect
Target sequence (P21728 whole entry, looked up): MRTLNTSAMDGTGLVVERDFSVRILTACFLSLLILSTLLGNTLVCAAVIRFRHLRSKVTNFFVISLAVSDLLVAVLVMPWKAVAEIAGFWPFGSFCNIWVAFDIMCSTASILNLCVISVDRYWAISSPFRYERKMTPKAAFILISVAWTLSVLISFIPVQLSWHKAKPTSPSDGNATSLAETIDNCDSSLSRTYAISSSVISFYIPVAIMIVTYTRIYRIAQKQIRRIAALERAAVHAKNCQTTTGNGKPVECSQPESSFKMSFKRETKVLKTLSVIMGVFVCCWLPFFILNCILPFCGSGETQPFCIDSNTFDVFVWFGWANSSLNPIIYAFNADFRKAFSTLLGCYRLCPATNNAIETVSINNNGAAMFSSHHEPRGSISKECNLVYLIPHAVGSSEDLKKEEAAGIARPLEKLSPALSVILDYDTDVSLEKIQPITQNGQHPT
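Allosteric or orthosteric antagonism assessed as attenuation of the calcium response to EC80 dopamine, added 180 s after compound, in induced HEK293 Trex D1 cells loaded with no-wash calcium dye.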
TRHR PAM = allosteric enhancers of human TRH receptor; P34981; TRHR cells, fluo-8 calcium fluorescence, EC20 TRH enhancement; enhancement, % at 2 µM; hit rate 0.66% among 360,000; AID 493056; in the data active means enhancement above about 30%; further: 0% is about no effect
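Enhancer read-out: after compound pinning and an initial kinetic agonist-mode read, an EC20 of TRH (10 nM final) was injected and fluo-8 calcium signal (Ex 480/Em 530) followed at 1 s/cycle for 100 cycles in TRHR-expressing cells.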
D1 potentiator = human D1 dopamine receptor positive modulation | P21728 | HEK293 TREx D1 cells, calcium flux, dopamine EC20 potentiation | potentiation, % at 10 µM | hit rate 0.036% among 360,000 | AID 504651; in the data active means potentiation above about 30%; further: 0% is about no effect
D1 agonist = agonists of human D1 dopamine receptor. P21728. HEK293 T-REx D1 cells, calcium flux, agonist mode. activation, % at 2 µM. hit rate 1% among 360,000. AID 504660; further: 0% is about no effect
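Inducible HEK293 T-REx D1 cells, force-coupled to calcium signalling, were plated at 4000 cells/well with tetracycline and held overnight at 30 C. After no-wash calcium dye loading, compound-evoked calcium rise over 180 s flagged agonists.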
Starred values were filed as active, the others as inactive; nt = not tested or not shown; ! = not active in a repeat. Unless noted, no stated cut-off is given here; in the data, active means activation above about 30%; inactive means the rest.

SMILES	TRHR agonist	D1 antagonist	TRHR PAM	D1 potentiator	D1 agonist
O=C(Nc1cccc([N+](=O)[O-])c1)Nc1ccc2c(c1)CCC2	3	-64*	-8	-4	21
CC(C)C(=O)Nc1nnc(SCc2cc(=O)n3ccccc3n2)s1	0	-3	0	-1	3
CCN(CC)CCCCN1c2ccccc2Sc2ccccc21	2	-12	-8	-4	35*
Cc1ccc(C)c(Nc2nnc(-c3ccc(C)c(S(=O)(=O)NCC4CCCO4)c3)c3ccccc23)c1 (stereo not given)	0	-39*	1	0	2
Cc1cc(=O)[nH]c(SCC(=O)Nc2ccc3c(c2)OCCO3)n1	0	6	32*	3	1
CCOc1ccc(Nc2oc(-c3ccc(Cl)cc3)nc2C#N)cc1	0	4	0	-5	1
Cc1cc(C)c(/C=C(\C#N)C(N)=S)c(C)c1	1	8	-14	-1	17
CCOc1ccc(C(=O)Nc2ccc(N3CCN(C)CC3)cc2)cc1	0	-24	15	-7	3
CC1(C)C2CCC(C2)C1C/C=N/NC(N)=S (stereo not given)	0	-1	33*	-6	1
Cc1ccc(NC(=O)Cc2ncon2)cc1Cl	1	-45*	0	-3	1
CC1(C)Cc2c(C#N)c(NCc3ccco3)nc(-c3ccco3)c2CO1	4	-4	37*	-4	2
CC1CCc2c(sc3ncnc(NCc4cccnc4)c23)C1 (stereo not given)	-1	-5	-5	-2	1
Cc1ccc(S(=O)(=O)Nc2ccccc2C(=O)Nc2nc(-c3ccc(F)cc3)cs2)cc1	0	-65*	9	-8	26
Cc1ccc(C(=O)OC(C)C(=O)NC2CCCCC2C)cc1S(=O)(=O)N1CCCCC1 (stereo not given)	-1	11	-11	4	3
CC1CN(CC(O)COc2ccccc2C(C)(C)C)CC(C)O1 (stereo not given)	-2	-31*	-3	-3	124*
COc1ccc2cc(CNc3ccc(C)cc3)c(=O)n(CC(=O)Nc3ccc(C)cc3Cl)c2c1	-1	12	7	-2	1
CCOc1ccc2oc(C(=O)OCC(=O)N3C(C)CCCC3C)c(C)c2c1 (stereo not given)	0	12	1	-5	6
CC(C)N1CCN(Cc2cccn2-c2cccnc2)CC1CCO (stereo not given)	1	-5	4	-5	1
COc1ccc(-n2c(C)nc(N)c2C(=O)c2ccccc2)cc1	0	-9	-1	2	3
Cc1ccc(NC(=O)Cc2coc3ccc(C(C)C)cc23)c(C)c1	0	-9	-1	2	5
O=C(c1ccc(Cn2ccc([N+](=O)[O-])n2)cc1)N1CCN(Cc2ccccc2)CC1	1	-6	-12	-3	2
CCc1noc(C)c1C(=O)NCCc1ccc(Cl)cc1	0	0	6	2	3
CS(=O)(=O)Nc1ccc(C(=O)NCCSC2CCCCC2)cc1	0	1	3	-1	0
CCOC(=O)C1CCN(C(=O)c2ccccc2NC(=O)C2=C(C)OCCS2)CC1	0	-5	-1	2	1
FC(F)C(F)(F)c1cc(-c2ccccc2)n[nH]1	3	4	6	-5	43*
SMILES	TRHR agonist	D1 antagonist	TRHR PAM	D1 potentiator	D1 agonist
CCCOc1ccc(C(=O)Nc2ccc(Cl)cn2)cc1	0	-50*	1	-4	0
CC1CCc2onc(C(=O)N3CCN(c4ccccc4)CC3)c2C1 (stereo not given)	0	1	-5	2	4
CCOc1ccc(-n2c(=O)c3c(C)c(C(=O)N(C)C)sc3n(Cc3cc(C)ccc3C)c2=O)cc1	0	18	-3	-1	0
COc1ccc(CN2CCC(CNS(=O)(=O)c3cccc(C(F)(F)F)c3)CC2)cc1	1	-12	12	-6	35*
Cc1ccc(S[C@@H](CCN2CC[C@H](C)CCC2=O)c2ccccc2)cc1	-1	-4	0	-8	4
Fc1ccc(C2CCNCC2COc2ccc3c(c2)OCO3)cc1 (stereo not given)	2	7	3	-5	38*
Cc1ccc(Cn2ncc(Cl)c(Cl)c2=O)cc1	0	-18	1	-2	0
COc1cc(Cl)c(C)cc1NC(=O)COc1ccc(C)nc1[N+](=O)[O-]	0	-3	-1	-2	1
CCO/N=C/C(=O)Nc1ccc(F)cc1F	1	-75*	2	-2	0
Cc1csc(NC(=O)c2cc3c(s2)CCCCC3)n1	0	2	-1	0	3
CCc1ccccc1NC(=O)CSc1nncn2c1cc1oc(C)cc12	1	3	-1	-7	6
Cc1ccc(CC(=O)N2CCN(c3ccc([N+](=O)[O-])cc3)CC2)cc1	0	-42*	3	-8	10
Cc1ccc(S(=O)(=O)N2CCCc3cc(NC(=O)c4ccccc4Cl)ccc32)cc1	-1	-4	0	1	19
CCCCCOc1ccccc1Cn1c(=O)oc2ccc(C)cc21	1	-48*	-5	-1	10
CCCCN(C)CCCNC(=O)c1cn(CC)c2ccc(S(=O)(=O)N3CCOCC3)cc2c1=O	0	-32*	-6	3	4
O=[N+]([O-])c1cccc(-c2csc(Nc3ccccc3)n2)c1	2	-30*	-10	-12	4
COc1ccccc1N1CCN(CCCNC(=O)c2nnc(Cc3c(F)cccc3Cl)o2)CC1	0	-36*	-2	-5	9
COc1cccc(-n2nnc3c(=O)n(C/C=C/c4ccccc4)cnc32)c1	1	-41*	10	-10	0
C=CCN1c2ccccc2[C@]23C[C@@H](C(=O)OC)N(C(=O)C4CCC4)C2=NC(C(=O)OC)=C(C(=O)OC)[C@H]13	0	-20	2	-1	6
COc1cc(OC)cc(C(=O)NC2CCN(CCCOc3ccccc3)CC2)c1	0	-37*	-3	-20	7
O=C(NCc1ccco1)C1CCCN(c2nnc(-n3cccc3)s2)C1 (stereo not given)	0	-39*	6	-1	2
O=C(CSc1nccn1Cc1ccc(Cl)cc1)Nc1ccc2c(c1)OCCO2	0	-31*	-2	1	1
COc1cc(C2CC(=O)OC3=C2C(=O)CC(C)(C)C3)cc(OC)c1OC (stereo not given)	0	3	33*	-1	-1
